Rows were chosen to be rich in hits. Some 1.6% of all compounds tested hit in one or more screens of this group.
KCNQ2 inh = rat KCNQ2 potassium channel inhibitors, primary screen, cell-based, CHO-K1, FluxOR thallium flux, B-score; Potassium voltage-gated channel subfamily KQT member 2 (Rattus norvegicus), O88943; 20 min; stronger effect = lower value; B-score at 10 µM; 310,000 tested, 1.1% active; AID 2156, 2009;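 active means fluorescence ratio B-score at most minus 3 library SDs, with starting brightness B-score within 2 library SDs, cut at about -5.5 in these data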
KCNQ2 pot = potentiators of rat KCNQ2 potassium channel. Potassium voltage-gated channel subfamily KQT member 2 (Rattus norvegicus), O88943. 310,000 tested, 0.54% active. CHO-K1 KCNQ2, FluxOR thallium flux fluorescence; stronger effect = higher value. B-score at 10 µM;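 active means fluorescence ratio B-score at least 3 SD of library B-scores, with initial fluorescence B-score within 3 of them, cut at about 5.3 in these data; same plate scores as AID 2156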;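 further: B-score of peak minus minimum over baseline fluorescence ratio after K+ and Tl+ stimulus; positive B-score means potentiation of KCNQ2 with more thallium influx and brighter signal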
* = called active by the depositor; i = inactive; nt = no result shown.

SMILES	KCNQ2 inh	KCNQ2 pot
O=C(CCS(=O)(=O)c1ccc(Br)cc1)NCc1ccco1	i	0.01
O=C(NCC(c1cccs1)N1CCOCC1)c1ccccc1NS(=O)(=O)c1ccc(Cl)c([N+](=O)[O-])c1 (stereo not drawn)	-6.2*	-6.2
Brc1cccc(CNc2nc3ccccc3n2CCN2CCCCC2)c1	i	nt
O=C(Cc1ccccc1F)Nc1ccc2c(c1)CCC2	i	5.2
CCCCN(C)C(=O)CNC(=O)c1nn(-c2ccc(OC)cc2OC)c(=O)c2ccccc12	i	1.2
O=C(N/N=C/c1cccc(Oc2ccccc2)c1)c1cc[n+]([O-])cc1	i	nt
Cc1c(Cl)cccc1NC(=O)Nc1cc(C(C)(C)C)on1	i	nt
Cc1cccc(NS(=O)(=O)c2cc(C(=O)OC(C)C(=O)NCc3ccc4c(c3)OCO4)ccc2C)c1 (stereo not drawn)	-6.4*	-6.4
O=C(NCCc1ccco1)C(=O)NCC1OCCCN1S(=O)(=O)c1ccccc1 (stereo not drawn)	i	nt
O=C(Nc1nc(-c2ccc(-c3ccccc3)cc2)cs1)c1cc([N+](=O)[O-])ccc1N1CCOCC1	i	0.52
CC(=O)c1ccc2c(c1)C1C=CCC1C(c1cc3c(cc1Br)OCO3)N2 (stereo not drawn)	-7.4*	-7.4
C=CCn1cn[nH]c1=S	-8.3*	-8.3
Cc1ccc2nc(N3CCN(C)CC3)c(C=O)c(=O)n2c1	i	nt
CCN(CC)CCNC(=S)Nc1ccc(F)cc1	i	nt
COC(=O)c1ccccc1NC(=O)c1ccc(COc2ccc(C)c(C)c2)o1	-6.6*	-6.6
COc1ccccc1C(=O)Nc1c(C(=O)N(CCN(C)C)Cc2ccco2)oc2ccccc12	-7*	-7
O=C(NC(=S)Nc1ccccn1)c1cc(-c2ccccc2)nc2ccccc12	i	1.7
CCc1cc2cc(C(=O)N3CCN(Cc4ccccc4)CC3)sc2s1	-5.8*	-5.8
CC(NC(=O)CCCCCCN1C(=O)c2ccccc2C1=O)c1ccc2c(c1)CCCC2 (stereo not drawn)	i	5.3*
O=C(Nc1cccnc1)c1cc(-c2ccc(Br)cc2)nc2ccccc12	-6.3*	-6.3
C#CC[N+]1(CC#Cc2ccc(C)cc2)CCCCC1	i	0.14
O=C(CCN1C(=O)/C(=C/c2ccccc2F)SC1=S)NCCCn1ccnc1	i	nt
CC(=O)NC1=C(NC2CCS(=O)(=O)C2)C(=O)c2ccccc2C1=O (stereo not drawn)	i	6.1*
Cc1ccc(-c2ccc(C(=O)NCc3ccccc3)o2)c2ccccc12	i	nt
COC(=O)c1c(NC(=O)c2ccccc2F)sc(C(=O)N2CCOCC2)c1C	i	nt
SMILES	KCNQ2 inh	KCNQ2 pot
Cc1c(C(=O)N/N=C/C(C)C)[nH]c2c([N+](=O)[O-])cccc12	i	0.23
Cc1ccc(S(=O)(=O)N(C)c2ccccc2C(=O)Nc2c(F)cccc2F)cc1	-5.9*	-5.9
COCc1ccc(C(=O)N2CCCC(C(=O)c3ccc(Cl)cc3C)C2)o1 (stereo not drawn)	i	nt
O=C(COc1cccc2cccnc12)N/N=C1\SCC(=O)N1CCc1ccccc1	i	nt
NC(=O)C1CCCN1S(=O)(=O)c1ccc2ccccc2c1 (stereo not drawn)	i	0.79
COc1ccccc1CNC(=O)c1csc2c1CCCC2	-6.5*	-6.5
CCNC(=O)c1ccccc1SCc1ccccc1	-7.4*	-7.4
CCOC(=O)N1c2ccccc2Sc2ccccc21	i	nt
C/C(=N/Nc1ccccc1[N+](=O)[O-])c1ccc(C)c([N+](=O)[O-])c1	i	0.55
COc1ccc(C(=O)N2CCOC2CNC(=O)C(=O)NCc2ccc3c(c2)OCO3)cc1 (stereo not drawn)	i	0.03
O=C(Nc1cccc(N=Cc2cc(Cl)cc(Br)c2O)c1)c1ccco1	i	10*
O=C1CN(S(=O)(=O)c2ccc([N+](=O)[O-])cc2)CC(=O)N1	i	0.64
COC(=O)C1=C(C)N(c2cccc(OC)c2)C(=O)/C1=C\c1ccco1	-6.2*	-6.2
N#Cc1nc(Cc2ccccc2)oc1N1CCC(Cc2ccccc2)CC1	i	nt
Cc1ccc(S(=O)(=O)N(C)c2c(C)ccc(S(=O)(=O)N3CCN(C)CC3)c2C)cc1	i	nt
C=CCSc1nc2ccccc2c(=O)n1Cc1ccccc1	-5.7*	-5.7
COc1ccc(C2=NN(C(=O)CSc3nc(=O)n4cccc(C)c4n3)C(c3ccc(C)cc3)C2)cc1 (stereo not drawn)	-7.4*	-7.4
Cc1cccc2c1ncc1c(=O)n(-c3ccccc3)[nH]c12	i	nt
OC1(c2ccc(Cl)cc2)CN(c2ccccc2)C2=[N+]1CCS2 (stereo not drawn)	-7.2*	-7.2
C=CSc1sc(Cl)c(N2CCOCC2)c1[N+](=O)[O-]	i	nt
CCCCC(C(=O)NC1CCCC1)N(Cc1ccco1)C(=O)Cn1nnc(-c2ccc(F)cc2)n1 (stereo not drawn)	-7.2*	-7.2
CCSC1(SCC)N=C(N)C2(C#N)C(c3ccc(F)cc3)C12C#N (stereo not drawn)	-5.9*	-5.9
O=C(Nc1ccccc1)c1sc2cc(C(F)(F)F)cnc2c1-c1cccs1	i	nt
Cc1ccc(-c2csc3ncnc(NCCC(=O)O)c23)cc1C	i	nt
CSc1ccc(C(=O)C2CCCN(C(=O)Cc3nonc3C)C2)cc1 (stereo not drawn)	i	nt
SMILES	KCNQ2 inh	KCNQ2 pot
CCOC(=O)c1ccc(NC(=O)COc2ccccc2CNCCc2ccccc2)cc1	-6.8*	-6.8
CCOC(=O)N1CCC(NC(=O)CSCc2nc(-c3ccc(OC)cc3)oc2C)CC1	i	nt
CCN(c1ccc(OC)cc1)S(=O)(=O)c1csc(C(=O)N2CCCC2)c1	i	nt
CCN(CC)C(=O)Cn1c(=O)oc2ccccc21	i	nt
CC(Oc1ccccc1F)C(=O)NNC(=O)CC(C)c1ccccc1 (stereo not drawn)	i	1.6
CSc1sc(C(=O)NNC(C)=O)c2c1C=CCC2	i	1.4
CCOC(=O)c1cc2c(c(CSc3nc4ccccc4c(=O)n3Cc3ccco3)c1)OCOC2	-5.6*	-5.6
Clc1ccc(CSC2=NCCCN2)cc1Cl	i	2.7
COc1ccccc1NC(=O)COC(=O)/C=C/c1ccccc1[N+](=O)[O-]	i	2.3
CCOC(=O)c1c(-c2ccc(C)o2)csc1NC(=O)COC(=O)c1cccs1	-6*	-6
CN(C)C(CNC(=O)c1ccc(NS(=O)(=O)c2ccc3[nH]c(=O)[nH]c3c2)cc1)c1ccccc1 (stereo not drawn)	i	nt
CC(C)C(C(=O)OCC(=O)c1ccccc1)N1C(=O)C2C3C=CC(C3)C2C1=O (stereo not drawn)	i	nt
C#CCNC(=O)C1=C[C@@H](c2ccc(Br)cc2)C[C@@H](OCc2ccc(CO)cc2)O1	i	nt
CC1CCCC(NC(=O)COC(=O)Cc2ccc(Br)cc2)C1C (stereo not drawn)	i	0.24
COc1ccc(C(C)C)cc1S(=O)(=O)N1CCC(C(=O)N2CCN(C)CC2)CC1	i	nt
Cc1cc(S(=O)(=O)N2CCOCC2)ccc1NC(=O)c1ccc(F)cc1	i	nt
COc1ccccc1N1CCN(S(=O)(=O)c2cc(-c3cc(C)no3)ccc2C(C)C)CC1	-6*	-6
